Measurements as given in PubChem BioAssay (NCATS).
Records with an inconclusive call do not appear. Where a call stands in place of a potency, no number is given. Active and inactive are the calls of the source. Calls follow the shape of the dose curve; as a rule, active = well fitted inhibition curve with a large enough effect; inconclusive = small, poorly fitted or top-dose-only effect; inactive = flat fitted curve, though single readings scatter.

The molecules below were run against Ubiquitin carboxyl-terminal hydrolase 1 (Homo sapiens) (UniProt O94782) (assay: Inhibitors of USP1/UAF1: Pilot qHTS (AID 504865;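 also: rhodamine fluorescence freed from ubiquitin-rhodamine substrate followed over time; top concentration of the series differs between compounds; nearly all actives have a fitted effect of over 35% in size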)). Conditions: purified USP1/UAF1, Ub-rhodamine cleavage fluorescence; series mostly up to 114 µM.
Ubiquitin carboxyl-terminal hydrolase 1 (Homo sapiens), sequence (O94782 whole entry, looked up): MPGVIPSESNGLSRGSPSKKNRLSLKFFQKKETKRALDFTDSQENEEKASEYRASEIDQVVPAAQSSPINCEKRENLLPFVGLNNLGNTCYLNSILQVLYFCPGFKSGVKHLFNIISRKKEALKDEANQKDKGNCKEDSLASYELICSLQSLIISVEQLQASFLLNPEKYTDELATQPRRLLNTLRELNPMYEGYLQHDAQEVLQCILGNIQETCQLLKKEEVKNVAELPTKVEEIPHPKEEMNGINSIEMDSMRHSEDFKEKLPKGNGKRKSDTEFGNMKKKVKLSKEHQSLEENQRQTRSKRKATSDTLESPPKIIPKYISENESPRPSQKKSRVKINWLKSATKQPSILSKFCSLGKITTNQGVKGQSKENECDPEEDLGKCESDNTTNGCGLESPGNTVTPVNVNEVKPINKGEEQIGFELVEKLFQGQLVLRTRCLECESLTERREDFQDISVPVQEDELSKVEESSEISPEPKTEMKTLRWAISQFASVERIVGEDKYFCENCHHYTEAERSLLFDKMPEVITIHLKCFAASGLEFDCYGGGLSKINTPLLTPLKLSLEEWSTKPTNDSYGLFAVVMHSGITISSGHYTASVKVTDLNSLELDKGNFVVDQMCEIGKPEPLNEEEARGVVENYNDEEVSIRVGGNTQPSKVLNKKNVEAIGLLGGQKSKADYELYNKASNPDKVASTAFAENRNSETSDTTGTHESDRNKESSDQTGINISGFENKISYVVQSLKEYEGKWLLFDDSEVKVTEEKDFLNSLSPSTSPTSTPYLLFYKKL
Summary of the method: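 USP1/UAF1 complex at 1 nM preincubated 15 min at room temperature with compound, then Ub-Rho substrate added at 150 nM final. Fluorescence (480/540 nm) read kinetically in 50 mM HEPES pH 7.8, 0.5 mM EDTA, 1 mM TCEP, 0.1 mg/ml BSA, 0.01% Tween-20.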

Compound	Potency
COc1ccc(-c2cc(C(F)F)nn2-c2ccc(S(N)(=O)=O)cc2)cc1F	inactive
Cc1cccc(C)c1NC(=O)CN1CCCC1	inactive
CC(=O)N[C@@H](CCC(=O)O)C(=O)O	inactive
NC(=O)C1(N2CCCCC2)CCN(CCCC(=O)c2ccc(F)cc2)CC1	inactive
CC(=O)OCC(=O)[C@H]1CC[C@H]2[C@@H]3CCC4=CC(=O)CC[C@]4(C)[C@H]3CC[C@]12C	inactive
N#CCC(=O)NN	inactive
CCNC(=O)NCc1cccc(Cl)c1	inactive
CN1CCN(c2c(F)cc3c(=O)c(C(=O)O)cn4c3c2SCC4)CC1	inactive
CC(C)(C)NC[C@H](O)COc1cccc2c1CCCC2=O	inactive
O=C(c1ccc(F)cc1)C1CCN(CCn2c(=S)[nH]c3ccccc3c2=O)CC1	inactive
Cc1ccccc1OCC(O)CO (stereo unspecified)	inactive
CC(=O)NO	inactive
COc1ccc(CCN(C)CCCN2CCc3cc(OC)c(OC)cc3CC2=O)cc1OC	inactive
O=C(NC1CCN(CCc2c[nH]c3ccccc23)CC1)c1ccccc1	inactive
CNCCc1ccccn1	inactive
COc1cc(NS(=O)(=O)c2ccc(N)cc2)ncn1	inactive
C[N+]1(CC2COC(c3ccccc3)(C3CCCCC3)O2)CCCCC1 (stereo unspecified)	inactive
CC(C)Cc1ccc(CC(=O)O)cc1	inactive
CCCc1ncc(C[n+]2ccccc2C)c(N)n1	inactive
CC(=O)Nc1ccc(S(=O)(=O)Nc2ccc([N+](=O)[O-])cc2)cc1	inactive
O[C@@H](c1cc(C(F)(F)F)nc2c(C(F)(F)F)cccc12)[C@H]1CCCCN1	inactive
